Source: ChEMBL document CHEMBL4888484, “Replenishing the malaria drug discovery pipeline: Screening and hit evaluation of the MMV Hit Generation Library 1 (HGL1) against asexual blood stage Plasmodium falciparum ,using a nano luciferase reporter read-out” (2022)
Out of some 4,800 compounds screened, about 420 (8.8%) showed an effect of 50% or more. The full list was thinned out, with strong results kept by preference.

tested on: Plasmodium falciparum; experiment: Confirmatory screen in NF54 nanoGlo assay, in single point, at 2uM, 72h; type: functional, Erythrocyte; details: timepoint 72 hour

Structure (SMILES)	% Inhibition [%]
Nc1ccc(N2CCN3CCC[C@H]3C2)cc1	8
O=C1N(c2ccccc2)C(=O)C2(Cc3cc(C(F)(F)F)ccc3N3CCC(c4ccccc4)CC32)C(=O)N1c1ccccc1 (configuration not stated)	4
CCn1nccc1CNCCc1ccccc1	4
Clc1cccc(CCN[C@H]2CCOC3(CCOCC3)C2)c1	7
CC[C@H]1C[N@@]2CC[C@H]1C[C@@H]2COC(=O)Nc1ccc(C(C)(C)C)cc1	4
CC1CCCCC1N1CCN(C(=O)COc2ccc(Br)cc2)CC1 (configuration not stated)	3
CN(C)C(=O)CCCn1ccc(NC(=O)C2C(C)(C)C2(C)C)n1	-18
CCCCC1(CCCC)C(=O)NC(=Nc2ccc(C)cc2)NC1=O	-18
CN1CC[C@]2(CCN(c3ccnc4ccsc34)C2)C1	99
Cc1cc(=O)c(OCC(=O)N2CCN([C@@H](c3ccccc3)c3ccc(Cl)cc3)CC2)c[nH]1	63
CC(C)c1nc(CC(=O)N2CCN(Cc3nnc4n3CCCCC4)CC2)cs1	-12
O=S(=O)(NC12CCCC1CNC2)c1onc(C2CC2)c1Cl (configuration not stated)	95
CCN(CC)CCC1C(=O)N(c2ccccc2)C(=O)N(c2ccccc2)C1=O	4
CN1CCC2CCN(C(=O)c3cc(C4CC4)on3)C2C1 (configuration not stated)	2
O=C1CO[C@H]2CCN(Cc3cn4ccc(Br)cc4n3)C[C@@H]2N1	1
CCC(CC)c1cc([C@H]2CN3CC[C@H]2C[C@@H]3CO)nc(-c2ccncc2)n1	26
O=C1O[C@@H]2CCN(Cc3ccccc3)[C@H]1C2	-15
CC[C@H]1C[N@@]2CC[C@H]1C[C@@H]2COC(=O)Nc1ccccc1	3
CC1CN2CCCC2CN1C(=O)c1cc(C2CC2)on1 (configuration not stated)	-17
FC1(F)C[C@@H](COc2cccnc2)N(C2CCCCC2)C1	3
COc1ccc(-c2cc([C@H]3CN4CC[C@H]3C[C@@H]4CNC(=O)C3CCCCC3)n(C)n2)cc1OC	-9

Structure (SMILES)	% Inhibition [%]
O=C(NCc1cc(F)cc(F)c1)c1cn(Cc2ccc(F)cc2)nn1	-15
O=C1N[C@](c2ccccc2)(C(F)(F)F)c2ccc3ccccc3c2O1	5
Cc1nc(Cn2nc(C(C)(C)C)oc2=O)oc1C	0
CC(=O)N1N=C(c2cccnc2)O[C@H]1c1ccc(F)cc1	-10
c1cc(-n2cnnn2)ccc1N[C@H]1CN2CCC1CC2	-14
Cc1ccc2c(c1)CCCN2C(=O)CN1CC=C(c2cnn(C)c2)CC1	43
Cn1nc(OC(=O)Nc2ccccc2)cc1C(F)(F)F	6
O=C(N1CCN(C(c2ccccc2)c2ccccc2)CC1)C(O)(c1ccccc1)c1ccccc1	-4
CCCS(=O)(=O)NC[C@H]1C[C@@H]2CCN1C[C@@H]2c1cc(C(CC)CC)nc(-c2ccncc2)n1	18
Cc1cc(C(F)(F)F)c2c(C(N)=O)cn(C(C)(C)C)c2n1	2
COc1snc(C(Cl)(Cl)Cl)c1Cl	-2
CN(C)S(=O)(=O)Nc1cccc(OC(=O)N2CCOCC2)c1	-10
CCN1CCC[C@H](NC(C2CCC2)C2CCC2)C1	-3
COc1cc(=O)c(C(=O)N2CCC3(CC2)OCCO3)nn1-c1ccc(C)cc1	-5
CC(C)N1CCN(c2nc3nc[nH]c(=O)c3s2)CC1	4
CCC1(CC)C(=O)N(CN2CCCC2=O)C(=O)N(CN2CCCC2=O)C1=O	-17
O=C1C2CCN(CC2)[C@H]1Cc1ccc(Cl)cc1	4
Cc1cccc(CN(C)C)c1OC(=O)N(C)C	-9
CC(=O)N(C1CCN(Cc2ccccc2)CC1)C1(C(=O)Nc2ccc3[nH]ccc3c2)CCN(C)CC1	35
Cc1ccc(NC(=O)N2CCC(=O)CC2)cc1Br	-4
COc1cc(OCC(=O)N2CCN([C@@H](C)Cc3ccccc3)CC2)cc(OC)c1OC	8

Structure (SMILES)	% Inhibition [%]
c1cc(N2CC[C@@]3(CCCNC3)C2)c2sccc2n1	99
COc1ccc(-c2ccccc2N2CCNCC2)c2ccc(C)nc12	-4
Cc1cc(C(=O)NC2CC(C)n3ccnc32)nn1C(C)C (configuration not stated)	58
CCOc1ccccc1N1C(=O)NC(=O)[C@@]2(Cc3cc(C)ccc3N(C)C2)C1=O	-10
C[N+]12CCC(CC1)[C@@H](C(O)(c1cccc(Cl)c1)c1cccc(Cl)c1)C2	24
COC(=O)C(O)(c1ccc2c(c1)C(O)(C(F)(F)F)C(=O)N2C(C)C)C(F)(F)F (configuration not stated)	8
CCC(CC)c1cc([C@H]2CN3CC[C@H]2C[C@@H]3CNS(=O)(=O)Cc2ccccc2)nc(-c2ccncc2)n1	63
Cc1ccc(C(O)(c2ccc(C)c(C)c2)[C@H]2C[N@]3CC[C@@H]2CC3)cc1C	6
COC(=O)[C@H]1CN(Cc2noc(C)n2)C[C@@H]1c1ccc(F)cc1F	-20
O=C(c1ccccc1)c1cc(Cl)ccc1NC(=O)[C@H]1CC(=O)N(c2ccc(F)cc2)C1	85
CCCC(=O)N(C1=CC2CCC(C1)N2C)c1ccccc1 (configuration not stated)	1
CNc1snc(C)c1C(=O)N1CCC(C(=O)OC)(c2ccccc2)CC1	-2
C=CCCC(CN1C[C@H]2CC=CC[C@H]2C1)Oc1ncc(F)cn1 (some centres not stated)	77
O=c1c2cc(Cl)ccc2nc(-c2cccnc2)n1-c1ccc(Br)cc1	0
CC(Cc1ccccc1)NC1CN2CCC1CC2 (configuration not stated)	1
Cn1cc(/C=C2\CC3C4CCC5CCCCC5(C)C4CCC3(C)C2O)cn1 (configuration not stated)	0
CC1CCNC(=O)C1NC(=O)Nc1ccc(C#N)c(C(F)(F)F)c1 (configuration not stated)	8
CN1CCN(CCO[C@@H](c2cccc(Cl)c2)c2ccccc2Cl)CC1	0
COc1cccc(CNC(=O)N2CC[C@@H]3CCN(C)C[C@@H]32)n1	-2
Clc1ccc(C2CC(c3cccnc3)Nc3nnnn32)cc1 (configuration not stated)	-10
